C diff growth = blocks growth of Clostridium difficile | actives 0.25% (n = 86,000) | growth activity, negative = inhibition, % at 16 µg/mL (by protocol) | Clostridium difficile clinical isolate growth, OD600, 24 h; hits give low values;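 active = mean growth activity at or below -80% and every replicate also at or below -80%; inconclusive = mean at or below -80% but some replicate above -80%; inactive = mean growth activity above -80%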
Pf Dd2 inh = inhibitors of Plasmodium falciparum Dd2 growth; P. falciparum Dd2 growth, SYBR Green, 72 h; hits give low values; actives 2.3% (n = 94,000); activity change, % at 10 µM; in the data active = activity change below about -80%; inconclusive = no clear call, values can overlap the other calls
Tcruzi prolif = inhibitors of T. cruzi proliferation; T. cruzi beta-gal in NIH3T3, GalScreen luminescence, 90 h; inhibition, % at 8.34 µM; actives 5.9% (n = 77,000); AID 624255;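 active = mean inhibition above about 93%, with at least 55% of replicates each passing it, limit read from the data, passing the limit was not always enough; inconclusive = only one of those two conditions holds; inactive = neither condition holds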
Large screens that a line does not name were inactive. Hits are enriched below; roughly 6.7% of the tested compounds scored in any of these assays.

CCCC(=O)Nc1ccc2c(c1)OC[C@H](C)N(C(=O)c1cccnc1)C[C@@H](C)[C@@H](OC)CN(C)C2=O	none (no result: C diff growth)
COc1ccc2c3c([nH]c2c1)[C@H](CO)N(Cc1ccc(F)cc1)CC31CN(Cc2ccccn2)C1	none (no result: Tcruzi prolif)
C[C@@H]1CN([C@H](C)CO)C(=O)c2cccc(NC(=O)Nc3cccc4ccccc34)c2O[C@@H]1CN(C)C(=O)Nc1ccc(C(F)(F)F)cc1	Pf Dd2 inh -92
CCS(=O)(=O)N1CCCCN2[C@H](CO)[C@@H](c3ccc(C#Cc4ccccn4)cc3)[C@@H]2C1	none
CC(C)CC#Cc1ccc2c(c1)O[C@H](CN(C)C(=O)Cc1ccncc1)[C@H](C)CN([C@H](C)CO)S2(=O)=O	none
COC(=O)[C@H]1[C@H](CO)[C@H]2Cn3c(ccc(-c4ccccc4F)c3=O)[C@H]2N1Cc1ccncc1	none (no result: Pf Dd2 inh)
C[C@@H]1CN([C@@H](C)CO)C(=O)c2cccc(NC(=O)CCCCCC(=O)Nc3ccccc3N)c2O[C@H]1CN(C)C(=O)Nc1ccc(C(F)(F)F)cc1	Pf Dd2 inh -83.7 (no result: Tcruzi prolif)
COc1ccc(NC(=O)N(C)C[C@H]2Oc3c(NC(=O)Nc4ccccc4)cccc3C(=O)N([C@@H](C)CO)C[C@H]2C)cc1	Pf Dd2 inh -89.0
CC(=O)N(C)C[C@H]1Oc2cc(-c3ccc(F)cc3)ccc2S(=O)(=O)N([C@@H](C)CO)C[C@@H]1C	none
COCC#Cc1ccc2c(c1)O[C@@H](CN(C)C(=O)c1ccccc1F)[C@H](C)CN([C@H](C)CO)S2(=O)=O	none
CO[C@@H]1CN(C)C(=O)c2ccc(NC(=O)C3CC3)cc2OC[C@H](C)N(Cc2ccncc2)C[C@@H]1C	none (no result: C diff growth)
C[C@@H]1CN([C@H](C)CO)C(=O)c2cc(NC(=O)CCCN(C)C)ccc2O[C@@H](C)CCCCO[C@H]1CN(C)Cc1ccc(C(F)(F)F)cc1	Pf Dd2 inh -86
CCC(=O)N1CC[C@@H]2[C@H]1c1cc(-c3ccccc3)ccc1N[C@@H]2CO	none
C[C@H](CO)N1C[C@H](C)[C@@H](CN(C)C(=O)Nc2cccc3ccccc23)Oc2ccc(NC(=O)Nc3ccc(C(F)(F)F)cc3)cc2C1=O	Pf Dd2 inh -96
CCCN(C)C[C@H]1OCCCC[C@@H](C)Oc2ccc(NC(=O)c3ccccc3)cc2C(=O)N([C@@H](C)CO)C[C@H]1C	Pf Dd2 inh -91
C[C@H]1CN([C@@H](C)CO)S(=O)(=O)c2ccc(C3=CCCC3)cc2O[C@H]1CN(C)C(=O)C1CCC1	none
COCC(=O)N(C)C[C@@H]1Oc2ncc(C#Cc3cccnc3)cc2C(=O)N([C@H](C)CO)C[C@@H]1C	none
C[C@@H]1CN([C@H](C)CO)C(=O)c2cccc(NC(=O)CCCCCC(=O)Nc3ccccc3N)c2O[C@H]1CN(C)C(=O)Nc1ccc(C(F)(F)F)cc1	Pf Dd2 inh -88.0 (no result: Tcruzi prolif)
COc1ccc(NC(=O)N(C)C[C@H]2Oc3cc(-c4cccc(C(=O)N(C)C)c4)ccc3S(=O)(=O)N([C@@H](C)CO)C[C@H]2C)cc1	none (no result: Tcruzi prolif)
CC(=O)N1[C@H](C(=O)NC2CCC2)[C@@H](CO)[C@@H]2Cn3c(ccc(-c4ccccc4)c3=O)[C@@H]21	none
CC(C)CC#Cc1ccc2c(c1)O[C@H](CN(C)C(=O)C1CCOCC1)[C@@H](C)CN([C@H](C)CO)S2(=O)=O	none
C[C@H](CO)N1C[C@H](C)[C@H](CN(C)Cc2ccc(C(F)(F)F)cc2)OCCCC[C@H](C)Oc2ccc(NC(=O)CCCN(C)C)cc2C1=O	Pf Dd2 inh -86
C[C@H]1CN([C@@H](C)CO)S(=O)(=O)c2ccc(-c3ccccc3F)cc2O[C@@H]1CN(C)Cc1cncnc1	none
C[C@@H]1CN([C@@H](C)CO)C(=O)Cc2cc(NC(=O)CCCN(C)C)ccc2O[C@H]1CN(C)S(=O)(=O)c1cccs1	none
C[C@@H]1CCCCO[C@H](CN(C)Cc2ccccc2)[C@H](C)CN([C@H](C)CO)C(=O)c2cc(NS(=O)(=O)c3cn(C)cn3)ccc2O1	none (no result: C diff growth)
CC(C)C#Cc1ccc2c(c1)O[C@@H](CN(C)C(=O)C1CCCCC1)[C@H](C)CN([C@@H](C)CO)S2(=O)=O	Pf Dd2 inh -82.2
CN(C)CC#Cc1ccc([C@H]2[C@@H](CO)N3CCCCN(C(=O)C4CCCC4)C[C@@H]23)cc1	none
CC(C)CC#Cc1ccc2c(c1)O[C@H](CN(C)C(=O)c1cnccn1)[C@@H](C)CN([C@H](C)CO)S2(=O)=O	none (no result: Tcruzi prolif)
Cc1ccc(S(=O)(=O)N(C)C[C@H]2OCCCC[C@H](C)Oc3ccc(NC(=O)Nc4ccccc4)cc3C(=O)N([C@@H](C)CO)C[C@H]2C)cc1	Pf Dd2 inh -91
C[C@H](CO)N1C[C@H](C)[C@H](CN(C)S(=O)(=O)c2ccc(C#N)cc2)Oc2ncc(-c3cccc(C(F)(F)F)c3)cc2C1=O	none
CS(=O)(=O)Nc1ccc2c(c1)[C@H]1C[C@@H](CC(=O)NCC(F)(F)F)O[C@@H](CO)[C@H]1O2	none (no result: Tcruzi prolif)
O=C(NCC[C@H]1CC[C@H](NC(=O)C2CC2)[C@@H](CO)O1)Nc1ccc(C(F)(F)F)cc1	C diff growth -99
C[C@H]1CN([C@@H](C)CO)C(=O)c2cccc(NC(=O)CCCCCC(=O)Nc3ccccc3N)c2O[C@H]1CN(C)C(=O)Nc1ccc(C(F)(F)F)cc1	Pf Dd2 inh -91.8 (no result: Tcruzi prolif)
CCCC#Cc1ccc([C@@H]2[C@H]3CN(Cc4cccnc4)CCCCN3[C@H]2CO)cc1	none
COc1ccc(-c2ccc3c(c2)O[C@H](CN(C)Cc2cccnc2)[C@@H](C)CN([C@H](C)CO)S3(=O)=O)cc1	none (no result: Tcruzi prolif)
COc1ccc(S(=O)(=O)N(C)C[C@@H]2Oc3cc(C4=CCCC4)ccc3S(=O)(=O)N([C@@H](C)CO)C[C@H]2C)cc1	none
C[C@H](CO)N1C[C@H](C)[C@@H](CN(C)C(=O)Nc2ccc(C(F)(F)F)cc2)OCCCC[C@H](C)Oc2ccc(NC(=O)C3CCCCC3)cc2C1=O	Pf Dd2 inh -85.5
Cc1ccc(-c2ccc3c(c2)O[C@H](CN(C)C(=O)C2CCC2)[C@@H](C)CN([C@@H](C)CO)S3(=O)=O)cc1	none
COc1cccc(CN(C)C[C@H]2OCc3ccccc3-c3ccccc3C(=O)N([C@H](C)CO)C[C@@H]2C)c1	none
C[C@H](CO)N1C[C@H](C)[C@H](CN(C)CC2CC2)OCCCC[C@H](C)Oc2ccc(NC(=O)Nc3ccc(F)cc3)cc2C1=O	none (no result: C diff growth)
Cc1noc(C)c1NC(=O)Nc1ccc2c(c1)C(=O)N([C@H](C)CO)C[C@@H](C)[C@H](CN(C)S(=O)(=O)c1cccs1)O2	none (no result: C diff growth)
C[C@H]1CN([C@@H](C)CO)C(=O)c2cc(NC(=O)Nc3ccc(C(F)(F)F)cc3)ccc2O[C@@H]1CN(C)C(=O)Nc1cccc2ccccc12	Pf Dd2 inh -95
